In PubChem BioAssay (NCI):
This is part of a sample that, as a whole, favours compounds with a hit. Of some 79,000 tested, about 15% had one in any assay. A number with no mark means an inactive call. Calls of active or inactive are those of the source. No stated cut-off is given here; in the data, active means growth inhibition above about 70%; inactive means the rest.

How the values were obtained:
[1] = NCI Yeast Anticancer Drug Screen. Data for the rad50 strain (AID 155);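 further: 0% = growth of vehicle-only cultures of the same strain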; conditions: S. cerevisiae rad50 strain growth inhibition, active compounds read high
Procedure, shortened: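 Genetically altered yeast (DNA repair pathway); compound treatment; growth inhibition vs vehicle ctrl.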

[2] = NCI Yeast Anticancer Drug Screen. Data for the mec2-1 strain (AID 157); conditions: S. cerevisiae mec2-1 strain, active compounds read high
Procedure, shortened: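 Readout is yeast growth inhibition, normalised to vehicle-treated controls, in the mec2-1 strain exposed to compound.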

[3] = NCI Yeast Anticancer Drug Screen. Data for the sgs1 mgt1 strain (AID 161);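 further: 0% = growth of cultures given vehicle only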; conditions: S. cerevisiae sgs1 mgt1 strain, active compounds read high
Procedure, shortened: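 This yeast growth screen uses a strain with defined DNA-repair lesions; compound-treated growth is compared with vehicle-treated growth.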

[4] = NCI Yeast Anticancer Drug Screen. Data for the cln2 rad14 strain (AID 165);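 further: 0% = growth equal to vehicle treated cultures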; conditions: S. cerevisiae cln2 rad14 strain, active compounds read high
Procedure, shortened: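 Relative to vehicle controls, growth inhibition of compound-treated cln2 rad14 yeast was recorded.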

[5] = NCI Yeast Anticancer Drug Screen. Data for the bub3 strain (AID 167); conditions: S. cerevisiae bub3 mutant strain, active compounds read high
Procedure, shortened: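 Yeast carrying a defined mutation is treated with each compound, and growth is compared with that of vehicle-exposed cells to give inhibition.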

[6] = NCI Yeast Anticancer Drug Screen. Data for the mlh1 rad18 strain (AID 175); conditions: S. cerevisiae mlh1 rad18 strain growth inhibition, active compounds read high
Procedure, shortened: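 Test agents were incubated with a yeast strain of defined genotype (DNA damage repair defect). Inhibition of growth was derived by comparison with vehicle-exposed cultures.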

[7] = at 5.0 µM (retest, dose inferred, filed as 0.5)
[8] = at 50.0 µM (retest, dose inferred, filed as 5.0)

Compound | growth inhibition [1, 7] | growth inhibition [1, 8] | growth inhibition ([1]; at 50.0 µM) | growth inhibition [2, 7] | growth inhibition [2, 8] | growth inhibition ([2]; at 50.0 µM) | growth inhibition [3, 7] | growth inhibition [3, 8] | growth inhibition ([3]; at 50.0 µM) | growth inhibition [4, 7] | growth inhibition [4, 8] | growth inhibition ([4]; at 50.0 µM) | growth inhibition [5, 7] | growth inhibition [5, 8] | growth inhibition ([5]; at 50.0 µM) | growth inhibition [6, 7] | growth inhibition [6, 8] | growth inhibition ([6]; at 50.0 µM)
COc1ccccc1NC(=O)C1=CNC(C)=C(C(=O)Nc2ccccc2OC)C1/C=C/c1ccccc1 (configuration not stated) | 1% | 18% | 43.5% | -4% | 1% | -0.75% | 1% | 17% | -1.95% | -1% | -8% | -6.3% | -2% | -8% | -1.9% | -1% | 7% | 15.3%
C/C(=N\NC(=S)N1CCN(C2CCCCCC2)CC1)c1ccccn1 | -4% | 99% (active) | 50.5% | -6% | 99% (active) | 65.3% | -4% | 99% (active) | 26.1% | 8% | 99% (active) | 42% | -17% | 99% (active) | 19.4% | 14% | 99% (active) | 40%
COc1cc(/C=C2\S/C(=N/Nc3nc(-c4ccc(Br)cc4)cs3)NC2=O)cc(OC)c1OC | -2% | 67% | 84.8% (active) | -23% | 74% (active) | 76.2% (active) | -9% | 86% (active) | 97.8% (active) | -6% | 71% (active) | 80.2% (active) | 31% | 97% (active) | 95.3% (active) | 2% | 75% (active) | 91.5% (active)
CCCCCCCCCCCCCC[N+]1(CC)CCCCC1 | 77% (active) | 99% (active) | 90.2% (active) | 99% (active) | 99% (active) | 91.3% (active) | 99% (active) | 100% (active) | 92.2% (active) | 84% (active) | 99% (active) | 89.8% (active) | 99% (active) | 99% (active) | 90.8% (active) | 67% | 99% (active) | 89.5% (active)
Cc1cc(N=Nc2ccccc2C)c(N)cc1N | -12% | 56% | 99.2% (active) | -11% | 97% (active) | 99.2% (active) | 4% | 90% (active) | 99.5% (active) | -27% | 40% | 98.3% (active) | -14% | 86% (active) | 99.3% (active) | -13% | 90% (active) | 99.5% (active)
CCOC(=O)C1CC2(CCC1N)c1ccccc1-c1ccccc12 (configuration not stated) | 3% | 28% | 28.6% | -5% | 8% | 47.5% | -2% | 27% | 44.5% | -5% | 34% | 22.9% | -5% | 23% | 90.7% (active) | 1% | 81% (active) | 37.5%
Nc1nc(N)c(N=O)c(Nc2cccc(Br)c2)n1 | 57% | 98% (active) | 1.15% | 46% | 99% (active) | 13.8% | 70% (active) | 98% (active) | -6.85% | 48% | 98% (active) | 76.7% (active) | 50% | 98% (active) | 56.1% | 64% | 98% (active) | 5.05%
O=CC1(c2ccc(Cl)cc2)NC(=O)NC1=O (configuration not stated) | -1% | 1% | 3.45% | -1% | -3% | -1.7% | 2% | 2% | -9.45% | 3% | -14% | 83% (active) | -1% | -1% | -10.3% | -5% | -4% | 3.35%
CN1CCN(C2=C(Cl)C3(OCCS3)C(F)(F)C2(F)F)CC1 (configuration not stated) | -1% | -42% | 34.1% | 26% | 53% | 34.2% | 15% | 58% | 53.7% | 1% | 29% | 49.2% | 5% | 22% | 39.9% | 20% | 68% | 48.1%
